Here are results for 16 compounds from PubChem BioAssay.

SMILES strings stand for the structures. A number with no mark means an inactive call. The rule behind the calls is not given here.

In the experiment the target is Pantothenate synthetase (Mycobacterium tuberculosis (strain ATCC 25618 / H37Rv)) (UniProt P9WIL5). Briefly: Recombinant Mtb pantothenate synthetase (PanC) inhibitors, coupled enzyme, confirmatory (AID 375).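 Note: 0% = full reaction with vehicle and 100% = no enzyme background.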 The following applies: coupled enzyme assay; at 10 µM, active compounds read high.
Sequence of Pantothenate synthetase (Mycobacterium tuberculosis (strain ATCC 25618 / H37Rv)) (P9WIL5 whole entry, looked up): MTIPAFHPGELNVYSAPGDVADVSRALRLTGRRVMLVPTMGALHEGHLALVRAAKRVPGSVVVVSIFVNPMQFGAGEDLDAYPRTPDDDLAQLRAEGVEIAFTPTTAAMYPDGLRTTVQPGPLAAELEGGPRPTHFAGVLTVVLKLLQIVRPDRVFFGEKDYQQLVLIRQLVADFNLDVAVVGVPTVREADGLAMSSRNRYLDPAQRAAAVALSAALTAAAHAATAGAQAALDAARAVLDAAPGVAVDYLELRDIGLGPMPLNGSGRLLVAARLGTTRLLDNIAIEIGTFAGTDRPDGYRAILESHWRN
A word on the inhibition: it is how much of the control response was suppressed. As to `COc1cc(NS(=O)(=O)c2cccc3nsnc23)c(C(=O)O)cc1OC`, the inhibition was 0%. Next, `COCCn1c(SCC(=O)Nc2cccc(OC)c2)nnc1-c1ccc(Cl)cc1`: 3%; `O=C(Cn1nc(Cc2cccnc2)c2ccccc2c1=O)Nc1ccc2c(c1)OCO2`: 0%. Next, `Cc1nc(SCC(=O)CC(=O)OC(C)C)c(C#N)c(C)c1C`: 0%. Next, `CC(=O)N1CCN(C(=O)COc2ccc(Br)cc2)CC1`: 0%; `COc1ccc(N(CC(=O)Nc2ccc(F)c(Cl)c2)S(=O)(=O)c2c(C)noc2C)cc1`: 11%; `Cc1ccc(S(=O)(=O)Cn2nnnc2C(C(C)C)N2CCN(C(=O)c3ccco3)CC2)cc1` (stereo unspecified): 0%. On to `CC(=O)c1cccc(NC(=O)CCNS(=O)(=O)c2cccc3nsnc23)c1`, for which the inhibition is 0%. As for `CCOC(=O)N1CCN(C(=O)COc2ccc(S(=O)(=O)NC3CCCCC3)cc2C)CC1`, the figure is 2%. As for `C=CCn1c(Cc2csc(N)n2)nnc1SCC(=O)OCC`, the figure is 1%; as for `O=C(CN(C1CCCCC1)S(=O)(=O)c1ccccc1)NCc1cccnc1`, 0%; as for `CCCCn1c(SCc2ccc(Cl)cc2)nc2c1c(=O)[nH]c(=O)n2C`, 6%. As for `COc1ccc2nc3oc(C(=O)NC4CCN(Cc5ccccc5)CC4)cc3cc2c1`, the figure is 1%; as for `Cc1ccc(-n2ncc3c(N4CCN(c5ccc(F)cc5)CC4)ncnc32)c(C)c1`, 6%; as for `Cc1ccc(C)c(N2CCN(S(=O)(=O)c3ccc4c(c3)OCCO4)CC2)c1`, 4%. As to `O=C(c1ccc(S(=O)(=O)N2CCC(c3nc4ccccc4s3)CC2)cc1)N1CCOCC1`, the inhibition was 0%.
